Among the test systems are NCI-H23 lung; NCI-H226 lung; NCI-H322M lung; HOP-62 NSCLC; NCI-H460 lung; HOP-92 NSCLC; NCI-H522 lung; A549/ATCC NSCLC; 786-0 renal; COLO 205 colon; DU-145 prostate; K-562 leukemia; MALME-3M melanoma; MDA-MB-231 breast; RXF 393 renal; SF-268 CNS; SF-295 CNS; SF-539 CNS; UACC-257 melanoma; M14 melanoma.
Holding throughout (assay): NCI-60 one-dose screen, 48 h (100 = growth as untreated, 0 = no growth, -100 = all killed)
Holding throughout (conditions): 10 µM unless noted

Molecules are shown by their SMILES. About 83,000 compounds went through this panel and 20% of them were active in at least one assay; those are over-represented in the sample as a whole.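 Activity criterion: percent growth below 10, measured after cells in 96-well plates were exposed to a single compound concentration for 48 hours.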 A number with no mark means an inactive call. Activity calls are given as the source filed them.

For `O=C(O)CN1C(=O)CCC1=O`, the growth in the experiment on NCI-H23 lung is 104%; in the experiment on NCI-H226 lung, 101%; with NCI-H322M lung it was 123%; with HOP-62 NSCLC, 97.1%; with NCI-H460 lung, 115%; in the experiment with HOP-92 NSCLC, 97.2%. The growth is 103% in the experiment on NCI-H522 lung; 98.4% in the experiment with A549/ATCC NSCLC; 105% with 786-0 renal; 118% in the experiment on COLO 205 colon; 109% with DU-145 prostate; 111% with K-562 leukemia. In addition, the growth in the experiment on MALME-3M melanoma was 104%; in the experiment on MDA-MB-231 breast it was 90.7%; with RXF 393 renal, 111%; with SF-268 CNS it was 99.8%; in the experiment with SF-295 CNS, 99.1%; in the experiment with SF-539 CNS it was 99%. Also, the growth in the experiment on UACC-257 melanoma is 104%; with M14 melanoma, 111%.

For `C[C@H](NC(=O)[C@@H]1CSSC[C@@H](NC(=O)c2nc3ccccc3cc2O)C(=O)NCC(=O)N1C)c1ccccc1`, the growth in the experiment on NCI-H23 lung was 38.6%; with NCI-H226 lung, 60.5%; in the experiment on NCI-H322M lung, 76.7%; with HOP-62 NSCLC, 66.6%; in the experiment on NCI-H460 lung it was 6.55% (active); with HOP-92 NSCLC it was 51.6%. Further, the growth in the experiment on NCI-H522 lung was 24.7%; in the experiment on A549/ATCC NSCLC, 42.9%; in the experiment with 786-0 renal, -37.2% (active); in the experiment with COLO 205 colon, -63.7% (active); in the experiment with DU-145 prostate, 32.2%; in the experiment on K-562 leukemia, -30.9% (active). Moreover, the growth in the experiment on MALME-3M melanoma is 49.9%; with MDA-MB-231 breast, -39.5% (active); in the experiment with RXF 393 renal it was -27.4% (active); with SF-268 CNS it was 17.6%; in the experiment on SF-295 CNS, 77.6%; in the experiment with SF-539 CNS, 5.09% (active). The growth was 60.9% in the experiment on UACC-257 melanoma and 0.586% (active) in the experiment on M14 melanoma.

In the case of `COc1ccc(CN2C(=O)C(Cl)=C(Nc3cccc(C(F)(F)F)c3)C2=O)cc1`, the growth was 36.8% with NCI-H23 lung; 49.5% in the experiment with NCI-H226 lung; 84.3% in the experiment with NCI-H322M lung; 28.3% in the experiment on HOP-62 NSCLC; 22% in the experiment with NCI-H460 lung; -17.2% (active) in the experiment with HOP-92 NSCLC. The growth with NCI-H522 lung was 40.6%; with A549/ATCC NSCLC, 59.2%; with 786-0 renal it was 37.8%; in the experiment with COLO 205 colon, 36.5%; with DU-145 prostate it was 84.9%; in the experiment on K-562 leukemia, 27.9%. For the same compound, the growth is 52.1% in the experiment on MALME-3M melanoma; 46.6% in the experiment on MDA-MB-231 breast; 23.6% in the experiment on RXF 393 renal; 33.7% in the experiment with SF-268 CNS; 38.1% in the experiment with SF-295 CNS; 7.41% (active) in the experiment on SF-539 CNS. The growth in the experiment on UACC-257 melanoma is 54.9%; with M14 melanoma, 63.5%.

For the compound `Clc1cccc(Cl)c1C(Nc1nc2ccccc2s1)Nc1nc2ccccc2s1`, the growth with NCI-H23 lung is 101%; in the experiment with NCI-H226 lung, 89.9%; in the experiment on NCI-H322M lung, 106%; in the experiment with HOP-62 NSCLC it was 99.7%; in the experiment with NCI-H460 lung, 105%; in the experiment on HOP-92 NSCLC, 17.3%. Also, the growth was 90.8% with NCI-H522 lung; 106% in the experiment on A549/ATCC NSCLC; 110% in the experiment with 786-0 renal; 114% with COLO 205 colon; 131% with DU-145 prostate; 79.6% in the experiment on K-562 leukemia. Moreover, the growth with MALME-3M melanoma is 123%; in the experiment with MDA-MB-231 breast, 104%; in the experiment with RXF 393 renal it was 104%; with SF-268 CNS, 105%; in the experiment with SF-295 CNS, 143%; in the experiment on SF-539 CNS, 93.6%. The results for the growth in the experiment on UACC-257 melanoma and in the experiment on M14 melanoma were 102% and 122%, respectively.

As for `COc1cc2c(cc1-c1c(C)noc1C)ncc1nc(C3CCC(F)(F)CC3)n(C3CCC(OC(F)F)CC3)c12` (stereo not given), the growth is 68.3% in the experiment on NCI-H23 lung; 66.7% in the experiment on NCI-H226 lung; 47.7% in the experiment with NCI-H322M lung; 37.1% with HOP-62 NSCLC; 62.6% with NCI-H460 lung; 12.9% with HOP-92 NSCLC. The growth in the experiment on NCI-H522 lung is 12.5%; with A549/ATCC NSCLC it was 64.1%; with 786-0 renal it was 53.4%; in the experiment on COLO 205 colon, 28.4%; with DU-145 prostate it was 73.3%; in the experiment with K-562 leukemia it was 41.5%. For the same compound, the growth with MALME-3M melanoma is 48.2%; in the experiment on MDA-MB-231 breast, 37.8%; in the experiment on RXF 393 renal it was 75.5%; in the experiment on SF-268 CNS, 72.7%; with SF-295 CNS, 68.1%; in the experiment with SF-539 CNS it was 61.8%. Also, the growth is 38.8% in the experiment with UACC-257 melanoma and 55.1% in the experiment with M14 melanoma.

In the case of `CC1(C)CC(=O)C2=C(C1)N(c1ccc(OC(F)(F)F)cc1)C(N)=C(C#N)C2c1ccc(Cl)cc1` (stereo not given), the growth with NCI-H23 lung is 85.6%; in the experiment on NCI-H226 lung, 90.7%; in the experiment with NCI-H322M lung, 91.3%; in the experiment with HOP-62 NSCLC it was 72.7%; in the experiment on NCI-H460 lung it was 93.7%; in the experiment with HOP-92 NSCLC it was 58.5%. Moreover, the growth in the experiment with NCI-H522 lung is 63.1%; with A549/ATCC NSCLC, 76.3%; in the experiment with 786-0 renal, 78.6%; in the experiment with COLO 205 colon it was 96.6%; in the experiment with DU-145 prostate it was 91.3%; with K-562 leukemia it was 86.5%. Further, the growth is 85% in the experiment on MALME-3M melanoma; 80.8% in the experiment on MDA-MB-231 breast; 66.7% in the experiment on RXF 393 renal; 74.3% in the experiment with SF-268 CNS; 81.6% with SF-295 CNS; 82.2% in the experiment with SF-539 CNS. In addition, the growth in the experiment on UACC-257 melanoma is 84.1%; in the experiment with M14 melanoma it was 93.7%.

With `COc1ccc2c(c1)CCCN2c1c2ccccc2nc2ccccc12`, the growth in the experiment on NCI-H23 lung was 15.8%; in the experiment with NCI-H226 lung, 12.6%; in the experiment with NCI-H322M lung, 45.9%; with HOP-62 NSCLC, 33.2%; in the experiment with NCI-H460 lung, 6.18% (active); in the experiment with HOP-92 NSCLC it was 12.4%. Moreover, the growth was -0.944% (active) in the experiment on NCI-H522 lung; 18.5% in the experiment on A549/ATCC NSCLC; 28.9% in the experiment with 786-0 renal; -16.8% (active) with COLO 205 colon; 5.71% (active) with DU-145 prostate; 9.39% (active) with K-562 leukemia. The growth with MALME-3M melanoma was 55.3%; in the experiment on MDA-MB-231 breast it was 6.06% (active); in the experiment on RXF 393 renal, 27.1%; in the experiment with SF-268 CNS, 33.7%; with SF-295 CNS, 8.45% (active); with SF-539 CNS it was -26.4% (active). Also, the growth was 71.2% with UACC-257 melanoma and 3.64% (active) in the experiment on M14 melanoma.

The values above are taken from PubChem BioAssay (NCI).
